# Hit rate of the full screen: of about 66,000 compounds, about 960 (1.5%) showed an effect of 50% or more. The list comes from a sample in which strong results are over-represented; it also holds similar structures and randomly drawn compounds.
# Test system: Trypanosoma brucei
# Experiment: Trypanosoma brucei 72 hour study
# Type: functional, organism-based
# Set-up: scale not given: in the data most compounds retested in dose-response had high values
structure (smiles),measurement,setting,value
CCc1n[nH]c(C2CN(C(=O)c3cnc(C)cn3)CCO2)n1 (stereo unspecified),Percent Effect,10 µM,-10.87%
Cc1noc(C)c1CN1CCN(CC2CC2)c2ncccc2C1.O=C(O)C(F)(F)F.O=C(O)C(F)(F)F,Percent Effect,"30 µM, 30.03 µM",-2.749%
CNC(=O)C1CCCCN1C(=O)C1CCN(S(C)(=O)=O)CC1 (stereo unspecified),Percent Effect,"30.3 µM, […]",4.842%
Cc1nc(Nc2nncs2)cc(C2CNC2)n1.O=C(O)C(F)(F)F,Percent Effect,"30.3 µM, […]",-21.99%
CC(C)NC(=O)N1CCN(CCn2cccn2)c2ncccc2C1.O=C(O)C(F)(F)F,Percent Effect,"30.3 µM, […]",-82.31%
CN(C)CC(=O)N1CCCC2(CCN(c3ccccc3)C2=O)C1.O=C(O)C(F)(F)F (stereo unspecified),Percent Effect,"30.3 µM, […]",-9.805%
Cc1noc(C)c1CN1C[C@H](OCc2ccncc2)[C@H]2OCCC[C@H]21.O=C(O)C(F)(F)F.O=C(O)C(F)(F)F,Percent Effect,"30 µM, 30.03 µM",3.056%
CN(C)C(=O)[C@@H]1C[C@@H]2[C@@H](CCN2Cc2nccs2)O1.O=C(O)C(F)(F)F,Percent Effect,"30.3 µM, […]",-77.1%
Cn1ccc(CN2CCCC23CCN(Cc2ccccc2F)CC3)n1.O=C(O)C(F)(F)F.O=C(O)C(F)(F)F,Percent Effect,"30.3 µM, […]",-74.92%
O=C(NC1CC1)N1CCOCC2(CCN(Cc3cccs3)C2)C1.O=C(O)C(F)(F)F (stereo unspecified),Percent Effect,"30.3 µM, […]",-9.319%
Cl.c1nn(C2CCCCC2)cc1-c1cncn1CCCN1CCCCC1,Percent Effect,"30.3 µM, […]",-11.05%
Cc1cccc(C(=O)N2CCC3(CCN(c4cnn(C)c4)C3=O)C2)n1.O=C(O)C(F)(F)F (stereo unspecified),Percent Effect,"30 µM, 30.03 µM",-10.65%
CC(O)CNc1nc(-c2cccnc2)nc2c1CCC2 (stereo unspecified),Percent Effect,"30 µM, 30.03 µM",5.601%
CCc1noc(CNc2nc(-c3cccnc3)nc3c2CCNCC3)n1,Percent Effect,"30.3 µM, […]",2.358%
Cl.NC1CCc2nc(-c3cccnc3)nc(Nc3ccc(F)cc3)c2C1 (stereo unspecified),Percent Effect,"30.3 µM, […]",100.3%
CN(CC1CCCO1)c1nc(-c2cccnc2)nc2c1CCNCC2 (stereo unspecified),Percent Effect,"30 µM, 30.03 µM",0.7603%
c1cncc(-c2nc3c(c(NCC4(c5ccncc5)CC4)n2)CCC3)c1,Percent Effect,"30 µM, 30.03 µM",-5.668%
CN(C)c1cccc(C(=O)N2CCCC2c2ncc3c(n2)CCNC3)c1.Cl (stereo unspecified),Percent Effect,"30.3 µM, […]",-32.8%
CNS(=O)(=O)c1ccc(CNC(=O)N2CCOC(C)C2)cc1 (stereo unspecified),Percent Effect,"30.3 µM, […]",-5.397%
Cc1ccc2[nH]c(CNC(=O)C3CC4(CCNCC4)CN3C)nc2c1C (stereo unspecified),Percent Effect,"30 µM, 30.03 µM",-11.35%
CN(Cc1cncnc1)[C@@H]1CN(C(=O)c2ccco2)[C@@H]2CCCO[C@H]12.O=C(O)C(F)(F)F,Percent Effect,"30.3 µM, […]",-35.75%
CCC(=O)N1CCCC1c1csc(Nc2cnccn2)n1 (stereo unspecified),Percent Effect,"30.3 µM, […]",65.49%
Cc1nc(Nc2cnccn2)cc(C2CCN(c3ncccn3)C2)n1 (stereo unspecified),Percent Effect,"30.3 µM, […]",26.81%
c1cnc(N2CCC(c3csc(Nc4cnccn4)n3)CC2)nc1,Percent Effect,"30.3 µM, […]",69.17%
CC(=O)N1CCCC1c1csc(Nc2cnccn2)n1 (stereo unspecified),Percent Effect,"30 µM, 30.03 µM",-20%
c1cnc(N2CCCC(c3csc(Nc4cnccn4)n3)C2)nc1 (stereo unspecified),Percent Effect,"30.3 µM, […]",86.19%
OCCN1CCC(c2csc(Nc3cnccn3)n2)CC1,Percent Effect,"30.3 µM, […]",6.088%
NC(=O)CN1CCC(c2csc(Nc3cnccn3)n2)CC1,Percent Effect,"30.3 µM, […]",30.88%
c1cnc(Nc2cncc(C3CCCN(c4ncccn4)C3)n2)nc1 (stereo unspecified),Percent Effect,"30.3 µM, […]",-5.193%
COCC(=O)N1CCCC1c1csc(Nc2cnccn2)n1 (stereo unspecified),Percent Effect,"30.3 µM, […]",22.69%
Cc1c[nH]nc1C1CCCN1Cc1nccn1C.O=CO (stereo unspecified),Percent Effect,"30.3 µM, […]",-18.81%
CN1CCC(CN2CCC3(CCCN(Cc4ccoc4)C3)C2=O)CC1.O=C(O)C(F)(F)F.O=C(O)C(F)(F)F (stereo unspecified),Percent Effect,"30.3 µM, […]",-15.67%
Cn1cc(-c2ncc3c(c2C(=O)O)CCN(Cc2ccco2)C3)cn1.O=C(O)C(F)(F)F,Percent Effect,"30.3 µM, […]",-50.82%
CN(C)C1CCC2(CCN(Cc3cccnc3)CC2)c2ccccc21.O=C(O)C(F)(F)F.O=C(O)C(F)(F)F.O=C(O)C(F)(F)F (stereo unspecified),Percent Effect,"30.3 µM, […]",-21.62%
c1ccc(C2CCN(c3ncnc4c3CCNC4)CC2)cc1,Percent Effect,"30.3 µM, […]",50.1%
c1ccc2c(c1)CN(c1ncnc3c1CCNC3)CCO2,Percent Effect,"30.3 µM, […]",5.814%
c1ccc(C2CCCN(c3ncnc4c3CCNC4)CC2)cc1 (stereo unspecified),Percent Effect,"30.3 µM, […]",41.62%
Clc1cccc(C2CCN(c3ncnc4c3CCNC4)C2)c1 (stereo unspecified),Percent Effect,"30.3 µM, […]",68.15%
c1cc(C2CCN(c3ncnc4c3CCNCC4)CC2)ccn1,Percent Effect,"30.3 µM, […]",2.643%
c1ccn2c(C3CCCN(c4ncnc5c4CCNC5)C3)nnc2c1 (stereo unspecified),Percent Effect,"30 µM, 30.03 µM",-44.47%
CCCC(=O)NC1CCN(c2ccccc2S(=O)(=O)CC)CC1,Percent Effect,"30.3 µM, […]",-21.44%
CCNc1ncc2c(n1)CN(c1ccc(CC)cc1)C2=O,Percent Effect,"30.3 µM, […]",-19.29%
COc1cccc(Cc2nc3c([nH]2)CC(C)(C)CNC3=O)c1OC,Percent Effect,"30 µM, 30.03 µM",5.431%
O=C1NCCN1C1CCN(Cc2nc(-c3ccccc3)no2)CC1,Percent Effect,"30.3 µM, […]",2.472%
same,Percent Effect,"10 mM, 10 mM as filed; unlikely as a test dose",-47.27%
O=C(CO)N1C[C@H]2CN(Cc3cccc(F)c3)C(=O)[C@H]2C1,Percent Effect,"30 µM, 30.03 µM",-7.119%
O=C(NC1CC1)N1C[C@H]2CN(Cc3cccc(F)c3)C(=O)[C@H]2C1,Percent Effect,"30 µM, 30.03 µM",59.25%
O=C(c1ccco1)N1C[C@H]2CN(Cc3cccc(F)c3)C(=O)[C@H]2C1,Percent Effect,"30 µM, 30.03 µM",-14.72%
O=C(O)C(F)(F)F.O=C(O)C(F)(F)F.c1csc(CN2CCOCC3(CCN(C4CCOCC4)C3)C2)c1 (stereo unspecified),Percent Effect,"30 µM, 30.03 µM",45.09%
O=c1[nH]c2c(c(=O)n1C1CCCCC1)CCC2NCc1ccccc1 (stereo unspecified),Percent Effect,"30 µM, 30.03 µM",-25.27%
CCn1nc(C)c2ncnc(NCCCn3ccnc3)c21,Percent Effect,"30.3 µM, […]",-35.88%
Cc1ccc(Oc2ncccc2CNC(=O)C2COC(=O)N2)c(F)c1F (stereo unspecified),Percent Effect,"30 µM, 30.03 µM",17.54%
COc1ccccc1Oc1ncccc1CNC(=O)C1COC(=O)N1 (stereo unspecified),Percent Effect,"30 µM, 30.03 µM",-37.43%
Cc1cccc(C)c1Oc1ncccc1CNC(=O)C1COC(=O)N1 (stereo unspecified),Percent Effect,"30 µM, 30.03 µM",52.62%
O=C(O)C(F)(F)F.O=C(O)C(F)(F)F.O=C(O)C(F)(F)F.O=C(O)C(F)(F)F.c1ccc(CN2CCc3c(COCc4ccncc4)cncc3C2)nc1,Percent Effect,"30.3 µM, […]",-62.04%
CCN(CC)Cc1cc(=O)n2c(n1)CN(S(=O)(=O)C1CC1)CCC2.O=C(O)C(F)(F)F,Percent Effect,"30.3 µM, […]",-2.806%
COc1c(CNC2CCc3c(F)cccc32)c(C)nn1C.Cl (stereo unspecified),Percent Effect,10 µM,-43.32%
CC(C)[C@@H]1CN(CCOc2ccc(Cl)cc2)C[C@H]1NS(C)(=O)=O,Percent Effect,"30.3 µM, […]",10.13%
CC(C)[C@@H]1CN(Cc2ccccn2)C[C@H]1NS(=O)(=O)N(C)C,Percent Effect,"30 µM, 30.03 µM",-48.57%
CC(C)[C@@H]1CN(CCOc2ccccc2)C[C@H]1NS(=O)(=O)N(C)C,Percent Effect,"30.3 µM, […]",99.19%
Cc1ccc2c(c1)C(=O)NCC1(CCN(C(=O)c3ccccn3)CC1)O2,Percent Effect,"30.3 µM, […]",1.622%
CCN1C(=O)CC(c2ccccc2)C12CCN(CC1CCOCC1)CC2.O=C(O)C(F)(F)F (stereo unspecified),Percent Effect,"30.3 µM, […]",16.26%
CNc1ncc2c(n1)CN(CCc1ccccc1)C2=O,Percent Effect,"30 µM, 30.03 µM",0.2551%
COc1ccccc1OC1CCN(Cc2cnc(N(C)C)nc2)CC1,Percent Effect,"30 µM, 30.03 µM",59.89%
COCc1ncc(CN2CCC(Oc3ccccc3OC)CC2)cn1,Percent Effect,"30 µM, 30.03 µM",-7.671%
COc1ccccc1OC1CCN(Cc2ccc(N(C)C)nc2)CC1,Percent Effect,"30 µM, 30.03 µM",16.29%
C[C@@H]1C(=O)NC[C@H]2CN(Cc3ccc4c(c3)OCO4)C[C@H]21.O=C(O)C(F)(F)F,Percent Effect,"30.3 µM, […]",-39.22%
Cn1cccc1CN1CCC2(CC1)CN(c1ccccc1)C(=O)CO2.O=C(O)C(F)(F)F,Percent Effect,"30 µM, 30.03 µM",-21.68%
CCCn1ccc(C(=O)N2CCOC(c3nc(-c4cccs4)no3)C2)n1 (stereo unspecified),Percent Effect,"30 µM, 30.03 µM",67.6%
CCCn1cc(C(=O)N2CCOC(c3nc(-c4cccs4)no3)C2)cn1 (stereo unspecified),Percent Effect,"30.3 µM, […]",19.04%
CCn1ccc(C(=O)N2CCOC(c3nc(-c4cccs4)no3)C2)n1 (stereo unspecified),Percent Effect,"30.3 µM, […]",21.37%
Cc1csc(CN2CCC3(CC2)COC(COCC2CC2)C3)n1.O=C(O)C(F)(F)F (stereo unspecified),Percent Effect,"30.3 µM, […]",-1.163%
COc1nn(C)c2c1CCCN(C(=O)c1ccc3c(c1)OCO3)C2.O=C(O)C(F)(F)F,Percent Effect,"30 µM, 30.03 µM",-20.99%
CC(=O)N1CCN(c2cc(CCN)nc(C3CC3)n2)CC1.Cl,Percent Effect,"30.3 µM, […]",1.602%
COCCN1C[C@@H]2CN(Cc3ccc(F)cc3)C[C@@H]2C1=O.O=C(O)C(F)(F)F,Percent Effect,"30.3 µM, […]",-7.407%
O=C(O)C(F)(F)F.O=C1[C@H]2CN(Cc3ccco3)C[C@H]2CN1c1ccsc1,Percent Effect,"30 µM, 30.03 µM",73.83%
O=C(O)C(F)(F)F.O=C1[C@H]2CN(Cc3ccc(F)cc3)C[C@H]2CN1c1ccsc1,Percent Effect,"30 µM, 30.03 µM",14.65%
O=C(O)C(F)(F)F.O=C1[C@H]2CN(Cc3cccs3)C[C@H]2CN1c1ccsc1,Percent Effect,"30 µM, 30.03 µM",27.72%
CCOCCCn1c(NC(=O)c2cc(C)on2)nc2ccccc21,Percent Effect,10 µM,-33.65%
CCOCCCn1c(NC(=O)c2ccc(C)nc2)nc2ccccc21,Percent Effect,"30 µM, 30.03 µM",8.402%
CCCn1c(NC(=O)CNC(=O)OCC)nc2ccccc21,Percent Effect,"30 µM, 30.03 µM",-18.3%
CCOCCCn1c(NC(=O)c2cnn(C)c2)nc2ccccc21,Percent Effect,"30 µM, 30.03 µM",64.95%
CCOCCCn1c(NC(=O)c2cnc(C)s2)nc2ccccc21,Percent Effect,10 µM,-28.52%
CCOCCCn1c(NC(=O)c2cnc(C)cn2)nc2ccccc21,Percent Effect,10 µM,-41.49%
CCOCCCn1c(NC(=O)c2scnc2C)nc2ccccc21,Percent Effect,"30 µM, 30.03 µM",105.1%
CCOCCCn1c(NC(=O)c2ccnc(C)n2)nc2ccccc21,Percent Effect,10 µM,-13.79%
CCN(CC)CCn1c(NC(=O)c2scnc2C)nc2ccccc21,Percent Effect,10 µM,84.6%
Cc1noc(C)c1CN1CCOCC12CCN(c1ncccn1)CC2.O=C(O)C(F)(F)F,Percent Effect,"30.3 µM, […]",-79.15%
O=C(O)C(F)(F)F.O=C1CCC2(CCCN(CCc3ccccc3)C2)N1Cc1cccnc1 (stereo unspecified),Percent Effect,"30.3 µM, […]",-16.68%
CN(C)C(=O)[C@H]1C[C@@H]2CN(S(=O)(=O)Cc3ccccc3)C[C@H]1O2,Percent Effect,"30 µM, 30.03 µM",24.58%
COc1ccc(CN2CCO[C@H]3[C@H](OCc4ccncc4)CC[C@@H]32)cc1.O=C(O)C(F)(F)F.O=C(O)C(F)(F)F,Percent Effect,"30.3 µM, […]",-84.86%

# Reference: ChEMBL document CHEMBL3988442, “University of Dundee, Small-Polar-MMV Screening Library” (2021)
